Calls of active or inactive are those of the source.

The nature of the first experiment: probe aXIP binding to arrayed compounds – biochemical, NeuroSMM set, 635/667 nm fluorescence, primary screen (AID 1119).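 Further: probe is the protein aXip251-270 applied at 1 µg/mL to compound-printed slides; binding of probe to printed compounds measured as 667 nm fluorescence plus signal to noise.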 Conditions: small-molecule microarray, higher = more signal, called active from +8 up or from −8 down.
With `COC(=O)[C@@]1(Cc2ccccc2)[C@H]2c3cc(C(=O)N(C)C)n(Cc4nc5ccccc5[nH]4)c3C[C@H]2CN1C(=O)c1ccccc1`, the composite Z-score was 0.0729 (inactive).
Still for that read-out and setting: under `C=C(C(=O)CC[C@@H](OC(=O)c1ccccc1-c1ccccc1C(=O)O)c1ccc(OCCO)cc1)C(C)C` stands -0.32 (inactive).
Regarding `COCCOC(=O)N1C(=O)[C@@]2(c3cc(C#CCCO)ccc31)[C@H](C(=O)N1CCN(c3ncccn3)CC1)[C@H]1C(=O)O[C@H](c3ccccc3)[C@H](c3ccccc3)N1[C@@H]2c1ccc(OCCO)cc1`, the composite Z-score was -0.265 (inactive).
Turning to `O=C1OC[C@@H](c2ccccc2)n2cc(/C=C/c3ccccc3)cc21`, the composite Z-score was 0.597 (inactive).
For the molecule `CCOC(=O)C[C@H]1[C@H](OC(=O)c2cc3ccccc3oc2=O)[C@@H](NC(=O)Cc2ccc(OC)cc2)c2cc(OCCCO)ccc2N1C(=O)Cc1ccc(OC)cc1`, the composite Z-score was 0.594 (inactive).
Same read-out and setting: in the case of `C=CCN1C(=O)[C@@]2(O[C@@H](CCO)[C@H]([Si](C)(C)c3ccc(OC)cc3)[C@H]2C)c2cc(N3CCCCC3=O)ccc21` it was 0.734 (inactive); in that of `COc1ccc(CCNC(=O)[C@@]2(C)c3ccccc3C(=O)N(Cc3ccc(OC(F)(F)F)cc3)[C@H]2c2ccc(CO)cc2)cc1`, 0.431 (inactive); in that of `COC(=O)[C@@]1(Cc2ccccc2)[C@H]2c3cc(C(=O)N(C)C)n(CCF)c3C[C@H]2CN1C(=O)c1ccccc1`, 0.507 (inactive).
Take `COc1ccc(NN2C(C(O)c3ccc(F)cc3)C=CC3C(=O)N(C4CCCCC4)C(=O)C32)cc1` (stereo not given): the composite Z-score is -0.0189 (inactive).
On to `COC(=O)[C@@]1(Cc2ccc(F)cc2)[C@H]2c3cc(C(=O)N(C)C)n(Cc4ccsc4Br)c3C[C@H]2CN1C(=O)c1ccccc1`, for which the composite Z-score was -0.857 (inactive).
On to `COc1ccc(NN2C(C(O)c3ccccc3)C=CC3C(=O)N(C4CCCCC4)C(=O)C32)cc1` (stereo not given), for which the composite Z-score was 0.38 (inactive).
Still for that read-out and setting: in the case of `C=CC[C@H](OC(=O)Nc1ccc(SC)cc1)c1ccc(O)c(F)c1` it was 0.514 (inactive).
Regarding `CO[C@H]1O[C@H](CO)[C@@H](OC(=O)CCc2ccccc2)[C@@H]2OC(=O)[C@@H](Cc3ccc4ccccc4c3)C/C=C/C[C@H](Cc3ccc4ccccc4c3)C(=O)O[C@@H]12`, the composite Z-score is 0.128 (inactive).
On to `COC(=O)[C@H](Cc1ccccc1)N1CC(C)(OC)O[C@@H](Cc2ccccc2)[C@H]1/C=C/C1CC1` (stereo not given in full), for which the composite Z-score was 0.571 (inactive).
Regarding `C[C@H]1C2[C@H](Cc3ccccc3)NC(=O)[C@]23C(=O)N[C@@H](Cc2ccccc2)C(=O)N2CCC[C@H]2C(=O)NC/C=C/CC/C=C/C3[C@@H]2O[C@]12C` (stereo not given in full), the composite Z-score is -0.571 (inactive).
With `C=C(C(=O)CC[C@@H](OC(=O)c1ccccc1-c1ccccc1C(=O)O)c1cccc(OCCO)c1)C(C)C`, the composite Z-score is -0.88 (inactive).
On the same count and under the same terms, in the case of `C=C(CCCC)C(=O)CC[C@H](OC(=O)c1ccccc1-c1ccccc1C(=O)O)c1cccc(OCCO)c1` it was -0.634 (inactive); in that of `C=C(CCCC)/C(=C/C[C@@H](OC(C)=O)c1cccc(OCCO)c1)c1cc(C(=O)OC)ccc1OC`, 0.303 (inactive); in that of `CCCCCN1CC=CC23O[C@@H]4/C=C\CCCOC(=O)C4[C@H]2C(=O)N(CCO)[C@@H]3C1=O` (stereo not given in full), 0.0463 (inactive).
Turning to `O=C1NC(=O)C2C1C=CC(C(O)C1CCCCC1)N2Nc1ccccn1` (stereo not given), the composite Z-score was 0.468 (inactive).
As for `COC(=O)C1(CC(C)C)C=C2C(=C(C)C(=O)C2C)CN1` (stereo not given), the composite Z-score is 1.64 (inactive).
As for `Cc1ccc(N2C(=O)c3ccccc3[C@@H](C(=O)NCCN3CCOCC3)[C@@H]2c2ccc(CO)cc2)nc1`, the composite Z-score was 0.309 (inactive).
The same measure, in the same setting: in the case of `COCCOC(=O)N1C(=O)[C@@]2(c3cc(C#CCNC(N)=O)ccc31)[C@H](c1ccc(O)cc1)N1[C@H](c3ccccc3)[C@H](c3ccccc3)OC(=O)[C@H]1[C@@H]2C(=O)N1CCc2cc(OC)c(OC)cc2C1` it was 0.443 (inactive); in that of `O=C(NC1CC1)[C@@H]1c2ccccc2C(=O)N(C2CCCCC2)[C@H]1c1ccc(CO)cc1`, 0.635 (inactive).
Still for that read-out and setting: in the case of `COc1ccc([Si](C)(C)[C@@H]2[C@@H](CC(=O)N(CCO)Cc3ccccc3)O[C@]3(C(=O)N(Cc4cccc(I)c4)c4ccccc43)[C@H]2C)cc1` it was 0.0089 (inactive).

The nature of a further experiment: probe aNOTCH3 binding on compound microarray – biochemical, small-molecule microarray, 635/667 nm fluorescence, primary screen (AID 1120).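 Further: probe is a biotin-tagged antibody raised against NOTCH3 rather than NOTCH3 protein; score merges spot fluorescence near 667 nm with spot signal to noise.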 The settings on record: higher = more signal.
For the molecule `O=C(O)C1=CC[C@H]2C(=O)N(c3ccccc3)C(=O)[C@@H]12`, the composite z-score was 0.21.
`CCc1cccc(NC(=O)O[C@H]2[C@H](OC(=O)Nc3ccccc3-c3ccccc3)[C@H](OC(=O)Nc3ccccc3-c3ccccc3)[C@@H](OC)O[C@@H]2CO)c1`: the composite z-score stood at 0.122.
`C=C(COC)/C(=C/C[C@@H](OC(C)=O)c1cccc(OCCO)c1)c1cnc2ccccc2c1` had a composite z-score of 0.0916.
Same read-out and setting: under `Cc1ccc(S[C@]2(C(=O)NCc3ccccc3)CC(=O)N(Cc3ccccc3C(F)(F)F)[C@@H]2c2ccc(CO)cc2I)cc1` stands -0.242; under `COCCOC(=O)N1C(=O)[C@@]2(c3cc(C#CC4(O)CCCCCC4)ccc31)[C@H](C(N)=O)[C@H]1C(=O)O[C@H](c3ccccc3)[C@H](c3ccccc3)N1[C@@H]2c1ccc(OCCO)cc1`, 0.086; under `COc1c(C)cc(-c2cc3c(c(CCc4ccccc4)n2)[Si](C(C)C)(C(C)C)O[C@H]3c2ccccc2)cc1C`, -0.0728.
Same read-out and setting: in the case of `COC(=O)[C@@]1(Cc2ccc(F)cc2)[C@H]2c3cc(C(=O)N(C)C)n(Cc4cccc5ccccc45)c3C[C@H]2CN1C(=O)c1ccccc1` it was 0.223; in that of `CC(C)C[C@@H]1NC(=O)[C@@H]2C[C@H](C(=O)NCCCCCNC(=O)CS)[C@H](c3ccc(O)cc3)N2C1=O`, -0.101.
Turning to `C=C[C@@H](CO)NS(=O)(=O)c1ccc(Br)cc1`, the composite z-score was -0.331.
Still for that read-out and setting: in the case of `COC(=O)[C@@]1(Cc2ccc(F)cc2)[C@H]2c3cc(C(=O)N(C)C)n(CCF)c3C[C@H]2CN1C(=O)c1ccccc1` it was -0.0044.
`COC(=O)[C@@]1(Cc2ccccc2)[C@H]2c3cc(C(=O)N(C)C)n(Cc4nc5ccccc5[nH]4)c3C[C@H]2CN1C(=O)c1ccccc1` came in with a composite z-score of 0.266.
In turn, `C=C(C(=O)CC[C@@H](OC(=O)c1ccccc1-c1ccccc1C(=O)O)c1ccc(OCCO)cc1)C(C)C` had a composite z-score of 0.169.
Molecule `COCCOC(=O)N1C(=O)[C@@]2(c3cc(C#CCCO)ccc31)[C@H](C(=O)N1CCN(c3ncccn3)CC1)[C@H]1C(=O)O[C@H](c3ccccc3)[C@H](c3ccccc3)N1[C@@H]2c1ccc(OCCO)cc1` gave a composite z-score of 0.199.
The molecule `O=C1OC[C@@H](c2ccccc2)n2cc(/C=C/c3ccccc3)cc21` registered a composite z-score of -0.189.
`CCOC(=O)C[C@H]1[C@H](OC(=O)c2cc3ccccc3oc2=O)[C@@H](NC(=O)Cc2ccc(OC)cc2)c2cc(OCCCO)ccc2N1C(=O)Cc1ccc(OC)cc1` registered a composite z-score of 0.0522.
With `C=CCN1C(=O)[C@@]2(O[C@@H](CCO)[C@H]([Si](C)(C)c3ccc(OC)cc3)[C@H]2C)c2cc(N3CCCCC3=O)ccc21`, the composite z-score was determined as 0.239.
`COc1ccc(CCNC(=O)[C@@]2(C)c3ccccc3C(=O)N(Cc3ccc(OC(F)(F)F)cc3)[C@H]2c2ccc(CO)cc2)cc1`: the composite z-score is -0.104.
As for `COC(=O)[C@@]1(Cc2ccccc2)[C@H]2c3cc(C(=O)N(C)C)n(CCF)c3C[C@H]2CN1C(=O)c1ccccc1`, the composite z-score turned out to be 0.62.
On to `COc1ccc(NN2C(C(O)c3ccc(F)cc3)C=CC3C(=O)N(C4CCCCC4)C(=O)C32)cc1` (stereo not given), for which the composite z-score was determined as 0.183.
`COC(=O)[C@@]1(Cc2ccc(F)cc2)[C@H]2c3cc(C(=O)N(C)C)n(Cc4ccsc4Br)c3C[C@H]2CN1C(=O)c1ccccc1` came in with a composite z-score of 1.88.
In the case of `COc1ccc(NN2C(C(O)c3ccccc3)C=CC3C(=O)N(C4CCCCC4)C(=O)C32)cc1` (stereo not given), the composite z-score worked out at 0.147.
Molecule `C=CC[C@H](OC(=O)Nc1ccc(SC)cc1)c1ccc(O)c(F)c1` gave a composite z-score of -0.246.
`CO[C@H]1O[C@H](CO)[C@@H](OC(=O)CCc2ccccc2)[C@@H]2OC(=O)[C@@H](Cc3ccc4ccccc4c3)C/C=C/C[C@H](Cc3ccc4ccccc4c3)C(=O)O[C@@H]12` yielded a composite z-score of -0.21.
`COC(=O)[C@H](Cc1ccccc1)N1CC(C)(OC)O[C@@H](Cc2ccccc2)[C@H]1/C=C/C1CC1` (stereo not given in full) returned a composite z-score of -0.165.
`C[C@H]1C2[C@H](Cc3ccccc3)NC(=O)[C@]23C(=O)N[C@@H](Cc2ccccc2)C(=O)N2CCC[C@H]2C(=O)NC/C=C/CC/C=C/C3[C@@H]2O[C@]12C` (stereo not given in full) had a composite z-score of 0.073.
`C=C(C(=O)CC[C@@H](OC(=O)c1ccccc1-c1ccccc1C(=O)O)c1cccc(OCCO)c1)C(C)C` gave a composite z-score of 0.107.
For `C=C(CCCC)C(=O)CC[C@H](OC(=O)c1ccccc1-c1ccccc1C(=O)O)c1cccc(OCCO)c1`, the composite z-score is -0.161.
`C=C(CCCC)/C(=C/C[C@@H](OC(C)=O)c1cccc(OCCO)c1)c1cc(C(=O)OC)ccc1OC` had a composite z-score of -0.0131.
Turning to `CCCCCN1CC=CC23O[C@@H]4/C=C\CCCOC(=O)C4[C@H]2C(=O)N(CCO)[C@@H]3C1=O` (stereo not given in full), the composite z-score was -0.18.
`O=C1NC(=O)C2C1C=CC(C(O)C1CCCCC1)N2Nc1ccccn1` (stereo not given) displayed a composite z-score of 0.0351.
Still for that read-out and setting: in the case of `COC(=O)C1(CC(C)C)C=C2C(=C(C)C(=O)C2C)CN1` (stereo not given) it was 0.786; in that of `Cc1ccc(N2C(=O)c3ccccc3[C@@H](C(=O)NCCN3CCOCC3)[C@@H]2c2ccc(CO)cc2)nc1`, 0.595.
`COCCOC(=O)N1C(=O)[C@@]2(c3cc(C#CCNC(N)=O)ccc31)[C@H](c1ccc(O)cc1)N1[C@H](c3ccccc3)[C@H](c3ccccc3)OC(=O)[C@H]1[C@@H]2C(=O)N1CCc2cc(OC)c(OC)cc2C1` gave a composite z-score of 0.0962.
With `O=C(NC1CC1)[C@@H]1c2ccccc2C(=O)N(C2CCCCC2)[C@H]1c1ccc(CO)cc1`, the composite z-score was -0.214.
In the case of `COc1ccc([Si](C)(C)[C@@H]2[C@@H](CC(=O)N(CCO)Cc3ccccc3)O[C@]3(C(=O)N(Cc4cccc(I)c4)c4ccccc43)[C@H]2C)cc1`, the composite z-score was determined as 0.0522.

The values above are taken from PubChem BioAssay.
